Targets with a hit are over-represented here; the source holds about 8,800 in all. About 0.5% of all pairs of compound and target were hits. Values without a mark were called inactive.
Legend:
Assay in all cases: log2 fold change, soluble protein after heating vs DMSO (PISA); higher = thermal stabilisation; K562 lysate, 10 uM; active = over 0.2 and 3.5 SD of the protein, either way, in both replicates (recomputed)
erlotinib = compound: C#Cc1cccc(Nc2ncnc3cc(OCCOC)c(OCCOC)cc23)c1 [erlotinib]
Outline: (§1)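 Values give the log-two fold change in thermal stability against solvent controls, from duplicates. Crude K562 extract at 1 mg/mL protein, made by dounce homogenisation in PBS pH 7.4 with 1 mM MgCl2, was treated with 10 μM compound for 30 min. After 3 min heating across 48°C-58°C, aliquots were pooled, adjusted to 0.5% NP-40 at 4°C and centrifuged at 21,000xg for 90 min. The supernatant was measured by TMTpro 16plex LC-MS/MS with channel sums equalised.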

[1] = compound: C/C(=N\NC(=O)C1=CC(=CC=C1)S(=O)(=O)N2CCOCC2)/C3=C(C=CC(=C3)Cl)O
Outline: as §1

[2] = compound: C1=CC(=CC=C1C2=NC3=C(N2)C=C(C=C3)C(=O)N)OC4=CC=C(C=C4)Cl
Outline: as §1

[3] = compound: C1=CC2=C(C=CC(=C2)/C=C\3/C(=O)NC(=NCC4=CC=CS4)S3)N=C1
Outline: as §1

[4] = compound: C1=CC2=NC=CN=C2C=C1/C=C/3\C(=O)NC(=O)S3
Outline: as §1

[5] = compound: C1=CC=C(C=C1)C2=NC(=C(N2)C3=CC=NC=C3)C4=CC(=C(C=C4)Cl)O
Outline: as §1

[6] = compound: C1=CC=C2C(=C1)C3=NNC4=CC=CC(=C43)C2=O
Outline: as §1

[7] = compound: C1CCN(C1)C(=O)NC2=CC=CC(=C2)NC3=NC=C(C(=N3)NCCC4=CN=CN4)Br
Outline: as §1

[8] = compound: C1CN(CCC1(CC2=CC=C(C=C2)Cl)N)C3=NC=NC4=C3C=CN4
Outline: as §1

IRAK-1-4 Inhibitor I = compound: C1COCCN1CCN2C3=CC=CC=C3N=C2NC(=O)C4=CC(=CC=C4)[N+](=O)[O-] [IRAK-1-4 Inhibitor I]
Outline: as §1

Chain of UniProt O43805 (O43805 whole entry, looked up): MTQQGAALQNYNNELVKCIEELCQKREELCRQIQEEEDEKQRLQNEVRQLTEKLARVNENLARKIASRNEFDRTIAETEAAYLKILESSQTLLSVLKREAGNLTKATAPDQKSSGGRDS
Chain of UniProt Q8NDV3 (Q8NDV3 whole entry, looked up): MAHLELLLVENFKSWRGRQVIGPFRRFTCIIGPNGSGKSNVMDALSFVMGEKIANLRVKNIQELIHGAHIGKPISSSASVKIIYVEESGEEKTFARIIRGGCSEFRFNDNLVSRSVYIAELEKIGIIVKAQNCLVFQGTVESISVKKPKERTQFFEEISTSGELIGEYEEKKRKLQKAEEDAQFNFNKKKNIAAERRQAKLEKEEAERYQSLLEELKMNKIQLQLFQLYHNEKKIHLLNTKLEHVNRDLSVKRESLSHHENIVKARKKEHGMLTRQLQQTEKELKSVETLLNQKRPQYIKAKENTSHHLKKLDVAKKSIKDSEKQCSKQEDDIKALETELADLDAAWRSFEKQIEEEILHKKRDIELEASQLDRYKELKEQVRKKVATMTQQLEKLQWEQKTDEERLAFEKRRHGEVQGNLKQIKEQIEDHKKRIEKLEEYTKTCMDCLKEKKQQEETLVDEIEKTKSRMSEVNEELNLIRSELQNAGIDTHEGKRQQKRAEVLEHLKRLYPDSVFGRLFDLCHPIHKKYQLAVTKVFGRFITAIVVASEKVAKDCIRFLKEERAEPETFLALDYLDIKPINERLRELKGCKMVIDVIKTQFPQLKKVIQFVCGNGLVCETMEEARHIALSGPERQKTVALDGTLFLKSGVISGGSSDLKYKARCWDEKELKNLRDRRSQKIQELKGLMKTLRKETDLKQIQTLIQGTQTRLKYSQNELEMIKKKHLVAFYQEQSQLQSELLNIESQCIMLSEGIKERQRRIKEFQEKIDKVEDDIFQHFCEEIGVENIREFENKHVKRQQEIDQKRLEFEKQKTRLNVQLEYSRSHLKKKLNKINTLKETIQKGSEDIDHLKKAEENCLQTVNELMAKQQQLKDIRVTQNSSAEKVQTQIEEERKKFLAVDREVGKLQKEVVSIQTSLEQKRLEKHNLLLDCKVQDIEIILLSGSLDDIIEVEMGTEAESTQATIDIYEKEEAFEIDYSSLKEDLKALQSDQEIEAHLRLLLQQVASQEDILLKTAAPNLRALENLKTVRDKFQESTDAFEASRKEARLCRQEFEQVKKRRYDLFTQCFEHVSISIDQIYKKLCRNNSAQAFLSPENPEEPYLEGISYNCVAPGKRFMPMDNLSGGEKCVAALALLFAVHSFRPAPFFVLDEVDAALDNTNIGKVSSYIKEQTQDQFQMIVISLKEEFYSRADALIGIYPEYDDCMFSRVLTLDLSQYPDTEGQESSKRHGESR
Chain of UniProt P51532 (P51532 whole entry, looked up): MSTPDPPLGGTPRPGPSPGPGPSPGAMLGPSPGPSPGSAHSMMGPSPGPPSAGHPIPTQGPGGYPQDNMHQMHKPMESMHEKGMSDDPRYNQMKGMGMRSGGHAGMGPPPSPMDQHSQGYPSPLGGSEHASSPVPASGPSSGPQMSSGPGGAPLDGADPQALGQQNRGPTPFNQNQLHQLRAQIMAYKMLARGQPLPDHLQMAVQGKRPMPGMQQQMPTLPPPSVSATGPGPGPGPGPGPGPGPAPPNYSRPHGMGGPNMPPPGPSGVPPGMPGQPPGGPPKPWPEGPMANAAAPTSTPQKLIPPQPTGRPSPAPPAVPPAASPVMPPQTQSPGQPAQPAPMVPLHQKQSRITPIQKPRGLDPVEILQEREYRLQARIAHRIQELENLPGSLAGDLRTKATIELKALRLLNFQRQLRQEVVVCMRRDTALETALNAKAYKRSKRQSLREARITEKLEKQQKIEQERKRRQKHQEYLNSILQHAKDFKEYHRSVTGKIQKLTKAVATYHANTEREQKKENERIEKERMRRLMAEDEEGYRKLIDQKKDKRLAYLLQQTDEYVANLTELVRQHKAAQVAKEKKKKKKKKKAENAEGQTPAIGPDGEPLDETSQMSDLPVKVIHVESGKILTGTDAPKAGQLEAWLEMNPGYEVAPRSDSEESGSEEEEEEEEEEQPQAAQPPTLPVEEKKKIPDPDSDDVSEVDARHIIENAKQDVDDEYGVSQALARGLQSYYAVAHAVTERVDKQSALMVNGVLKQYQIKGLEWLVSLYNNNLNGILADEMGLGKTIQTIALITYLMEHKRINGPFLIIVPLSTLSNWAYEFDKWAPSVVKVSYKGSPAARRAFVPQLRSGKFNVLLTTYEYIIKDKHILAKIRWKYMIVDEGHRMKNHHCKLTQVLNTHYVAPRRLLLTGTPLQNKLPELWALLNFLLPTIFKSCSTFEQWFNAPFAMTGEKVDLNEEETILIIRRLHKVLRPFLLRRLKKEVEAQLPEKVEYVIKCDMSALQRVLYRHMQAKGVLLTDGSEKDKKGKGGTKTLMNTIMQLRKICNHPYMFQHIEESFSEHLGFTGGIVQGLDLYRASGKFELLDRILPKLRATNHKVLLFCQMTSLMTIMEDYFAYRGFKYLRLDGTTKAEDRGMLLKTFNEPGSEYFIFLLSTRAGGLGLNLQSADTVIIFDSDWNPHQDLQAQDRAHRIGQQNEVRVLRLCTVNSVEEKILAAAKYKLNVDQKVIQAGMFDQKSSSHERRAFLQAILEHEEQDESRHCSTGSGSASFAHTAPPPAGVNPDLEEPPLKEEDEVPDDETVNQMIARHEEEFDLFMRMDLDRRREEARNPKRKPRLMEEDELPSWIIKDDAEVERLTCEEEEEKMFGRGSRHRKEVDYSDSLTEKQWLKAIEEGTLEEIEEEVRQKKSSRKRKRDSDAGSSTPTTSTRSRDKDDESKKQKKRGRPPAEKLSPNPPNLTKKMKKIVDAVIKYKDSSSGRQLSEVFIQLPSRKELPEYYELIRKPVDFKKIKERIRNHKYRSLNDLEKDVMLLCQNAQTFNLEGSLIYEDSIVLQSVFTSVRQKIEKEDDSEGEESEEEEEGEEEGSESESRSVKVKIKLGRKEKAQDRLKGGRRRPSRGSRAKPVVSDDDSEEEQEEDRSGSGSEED
Chain of UniProt Q9NTJ3 (Q9NTJ3 whole entry, looked up): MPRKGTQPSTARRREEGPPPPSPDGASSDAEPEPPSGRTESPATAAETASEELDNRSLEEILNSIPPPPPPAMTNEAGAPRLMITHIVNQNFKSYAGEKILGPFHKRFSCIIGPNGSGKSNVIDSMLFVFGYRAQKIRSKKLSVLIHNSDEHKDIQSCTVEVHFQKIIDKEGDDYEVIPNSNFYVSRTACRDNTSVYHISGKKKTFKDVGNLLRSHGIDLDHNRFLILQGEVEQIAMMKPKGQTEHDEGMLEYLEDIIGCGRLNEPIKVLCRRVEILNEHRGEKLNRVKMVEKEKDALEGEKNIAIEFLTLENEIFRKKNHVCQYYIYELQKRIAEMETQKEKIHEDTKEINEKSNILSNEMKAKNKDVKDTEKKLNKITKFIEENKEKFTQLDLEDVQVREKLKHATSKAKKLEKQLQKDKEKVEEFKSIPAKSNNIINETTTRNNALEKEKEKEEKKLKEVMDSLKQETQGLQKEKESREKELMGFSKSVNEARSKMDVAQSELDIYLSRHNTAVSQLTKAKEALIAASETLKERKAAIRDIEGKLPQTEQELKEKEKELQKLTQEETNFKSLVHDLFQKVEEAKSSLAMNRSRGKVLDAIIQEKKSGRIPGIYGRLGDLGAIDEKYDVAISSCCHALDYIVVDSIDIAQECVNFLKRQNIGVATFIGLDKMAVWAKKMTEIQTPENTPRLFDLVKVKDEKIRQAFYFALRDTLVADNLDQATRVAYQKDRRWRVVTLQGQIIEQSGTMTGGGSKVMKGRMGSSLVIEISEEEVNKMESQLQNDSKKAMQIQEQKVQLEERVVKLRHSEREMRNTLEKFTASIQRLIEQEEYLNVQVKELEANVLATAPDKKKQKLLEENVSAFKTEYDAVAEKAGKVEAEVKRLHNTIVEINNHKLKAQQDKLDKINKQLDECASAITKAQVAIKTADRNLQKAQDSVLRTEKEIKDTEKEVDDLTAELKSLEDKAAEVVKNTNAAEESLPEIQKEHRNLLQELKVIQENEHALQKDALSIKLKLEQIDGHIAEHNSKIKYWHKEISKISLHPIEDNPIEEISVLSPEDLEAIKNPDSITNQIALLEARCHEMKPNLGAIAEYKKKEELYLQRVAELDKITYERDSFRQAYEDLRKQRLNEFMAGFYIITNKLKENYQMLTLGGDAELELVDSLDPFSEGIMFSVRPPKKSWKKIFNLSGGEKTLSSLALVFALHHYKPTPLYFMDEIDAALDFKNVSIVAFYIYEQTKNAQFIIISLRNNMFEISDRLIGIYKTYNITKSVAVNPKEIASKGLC
Chain of UniProt Q9UJZ1 (Q9UJZ1 whole entry, looked up): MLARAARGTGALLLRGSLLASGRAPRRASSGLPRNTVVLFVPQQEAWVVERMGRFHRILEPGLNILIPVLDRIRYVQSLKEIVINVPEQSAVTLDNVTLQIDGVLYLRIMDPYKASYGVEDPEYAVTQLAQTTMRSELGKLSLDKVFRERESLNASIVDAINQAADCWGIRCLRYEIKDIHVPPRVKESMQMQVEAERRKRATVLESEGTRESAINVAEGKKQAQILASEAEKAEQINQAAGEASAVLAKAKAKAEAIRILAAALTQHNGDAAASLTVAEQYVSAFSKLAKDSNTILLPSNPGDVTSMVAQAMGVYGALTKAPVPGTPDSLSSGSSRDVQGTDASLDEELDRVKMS
Chain of UniProt O95149 (O95149 whole entry, looked up): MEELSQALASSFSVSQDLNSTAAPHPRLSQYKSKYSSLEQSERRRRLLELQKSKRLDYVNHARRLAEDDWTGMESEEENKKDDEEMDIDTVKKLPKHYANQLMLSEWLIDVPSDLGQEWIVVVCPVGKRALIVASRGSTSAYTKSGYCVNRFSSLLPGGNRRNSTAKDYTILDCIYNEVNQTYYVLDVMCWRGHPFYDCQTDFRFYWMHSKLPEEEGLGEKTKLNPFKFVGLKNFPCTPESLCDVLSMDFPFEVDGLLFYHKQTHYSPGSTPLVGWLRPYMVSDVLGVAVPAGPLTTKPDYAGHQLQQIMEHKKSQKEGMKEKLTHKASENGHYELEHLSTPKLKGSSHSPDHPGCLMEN

Target	log2 fold change (erlotinib)	log2 fold change [1]	log2 fold change [2]	log2 fold change [3]	log2 fold change [4]	log2 fold change [5]	log2 fold change [6]	log2 fold change [7]	log2 fold change [8]	log2 fold change (IRAK-1-4 Inhibitor I)
SNUPN (UniProt O95149)	-0.048	-0.116	0.3	0.024	0.035	0.069	0.009	0.02	-0.039	-0.001
SLC38A10 (UniProt Q9HBR0)	0.007	-0.128	-0.006	-0.065	-0.009	0.02	-0.127	0	0.016	0.047
STOML2 (UniProt Q9UJZ1)	-0.021	0.018	0.04	-0.049	0.037	0.012	-0.063	0.023	0.027	0.036
SSU72 (UniProt Q9NP77)	-0.067	0.057	-0.071	-0.064	-0.003	0.07	0.005	0.029	0	0.001
SSB (UniProt P05455)	-0.008	0.007	-0.014	-0.025	-0.009	0.001	-0.015	0.013	0.002	-0.011
SLC30A6 isoform 2 (UniProt Q6NXT4)	-0.014	0.031	-0.012	-0.08	0.069	0.008	-0.212	-0.005	-0.059	0
SMC6 (UniProt Q96SB8)	0.02	0.038	-0.03	-0.002	-0.009	0.019	-0.055	-0.031	0.03	0.01
SMARCA4 (UniProt P51532)	-0.01	-0.018	-0.021	0.011	-0.001	-0.003	-0.017	-0.003	-0.024	-0.025
SPPL2A (UniProt Q8TCT8)	0.005	-0.007	0.118	-0.104	-0.011	-0.07	-0.141	-0.082	-0.644 (active)	0.014
STK24 (UniProt B4DR80)	0.019	0.02	0.018	-0.04	-0.003	-0.004	0.198	0.045	0.013	-0.007
SPNS1 (UniProt Q9H2V7)	0.015	-0.043	-0.02	0.043	-0.031	0.029	-0.063	0	0.044	0.032
SMC4 (UniProt Q9NTJ3)	-0.006	-0.018	-0.007	0	-0.026	0	-0.046	-0.015	-0.014	-0.009
SNAP23 (UniProt O00161)	-0.01	0.037	-0.025	0.047	0.02	0.039	0.022	0.018	0.03	0.038
SRRT (UniProt Q9BXP5)	0.039	0.023	-0.005	0.041	0.004	0.022	-0.03	-0.005	-0.011	0.004
SRGN (UniProt P10124)	-0.034	0.023	0.051	-0.019	0.05	0.051	-0.069	0.065	-0.139	0.013
SH3BP2 isoform 4 (UniProt P78314)	-0.037	0.213	0.001	0.044	-0.103	0.088	-0.073			0.03
SPC25 (UniProt Q9HBM1)	0.021	-0.065	-0.006	0.059	-0.034	0.021	-0.006	-0.039	0.018	0.027
SP1 (UniProt P08047)	-0.012	-0.04	0.053	0.093	-0.047	0.007	0.04	0.004	0.013	0.034
SYPL1 (UniProt Q16563)	0.026	-0.017	-0.014	0.016	0.04	0.025	0.002	0.014	0.002	0.032
SOX5 (UniProt P35711)	-0.169	0.08	0.025	0.38 (active)	0.131	0.059	-0.239	0.028	0.154	0.044
SSNA1 (UniProt O43805)	-0.004	-0.04	-0.013	0.07	-0.036	0.04	-0.03	-0.002	0.066	0.018
SMG6 (UniProt Q86US8)	-0.038	0.026	0.012	0.009	0.021	0	-0.092	-0.04	-0.005	0.026
SMC1B isoform 3 (UniProt Q8NDV3)	-0.002	0.265 (active)	0.003	-0.04	-0.067	0.02	-0.032	0.048	0.205	0.043
TADA3 (UniProt O75528)	0.02	-0.046	0.032	-0.073	-0.04	0.048	0.009	-0.058	0.053	0.018
SFN (UniProt P31947)	0.013	-0.239	-0.006	-0.053	-0.002	-0.004	0.025	0.012	-0.064	-0.03
SLC25A38 (UniProt Q96DW6)	-0.077	-0.117	-0.024	-0.049	-0.086	-0.114	-0.092	-0.023	-0.07	-0.052
SMARCAD1 isoform 2 (UniProt Q9H4L7)	0	0.022	-0.039	0.023	-0.019	0.041	-0.052	-0.051	0.003	-0.006
SSBP3 (UniProt Q9BWW4)	0.038	-0.09	0.004	0.026	0.129	-0.048	0.018	-0.054	0.013	0.041
SNRPF (UniProt P62306)	-0.029	-0.07	0.081	-0.017	-0.065	0.028	-0.034	-0.018	0.001	0.007
SYK (UniProt P43405)	-0.004	-0.007	0.017	0.039	-0.033	0.021		-0.013	-0.038	0.053

— the supplement of paper PMC10849652
